PubChem BioAssay AID430 (Sanford-Burnham Center for Chemical Genomics, 2006)
Screen size: about 63,000 compounds; about 1,100 (1.7%) were called active. This is one part of a sample in which actives are shown more often than they occur. Rule as the data show it: active = cytotoxicity above about 50%; inactive = the rest. Measured potencies and affinities stand elsewhere.

Assay: HPDE-C7 pancreatic duct cell viability loss – fluorescence, HTS (AID 430);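 also: cells exposed to compound for 48 hours before viability readout; 0% = vehicle and 100% = reference cytotoxic drug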
Settings: HPDE-C7 pancreatic duct cells viability, at 10 µM, stronger effect = higher value

Row | Structure (SMILES) | cytotoxicity
1 | O=C(CSCCSCC(=O)c1ccco1)c1ccco1 | 10.6% (inactive)
2 | Nc1nnnn1/N=C/C=C/c1ccccc1 | -7.1% (inactive)
3 | COc1ccc(-n2c(SCCC#N)nnc2-c2cc(Cl)ccc2OC)cc1Cl | 50.2% (active)
4 | CCOC(=O)Nc1ccc2c(c1)N(C(=O)CCN1CCOCC1)c1ccccc1S2 | -7.9% (inactive)
5 | COc1cccc(C2=Nn3c(nnc3-c3ccccc3O)SC2)c1 | -36.1% (inactive)
6 | COc1ccccc1Cn1c(=O)c2ccccc2n2c(Sc3ncnc4sccc34)nnc12 | 38.5% (inactive)
7 | O=C(CCc1ccccc1)Nc1ccncc1 | 0.1% (inactive)
8 | O=C1SC(SCc2ccccc2)=N/C1=C\c1ccco1 | 2.6% (inactive)
9 | Cc1ccc(CS(=O)(=O)CCC(=O)NCCN2CCCCC2C)cc1 (configuration not stated) | 7.5% (inactive)
10 | O=C(c1ccco1)N1CCN(C(=O)c2cccc3c2C(=O)N(C2CCCCC2)C3)CC1 | -10% (inactive)
11 | NC(=O)CSc1nc2ccccc2n1-c1ccccc1 | -1.9% (inactive)
12 | COc1c(Br)cc(Br)cc1/C=N/n1c(C)nnc1C | 2.9% (inactive)
13 | COc1ccc(CCNC(=O)C2CCCN(C(=O)N(C)C)C2)c(OC)c1 (configuration not stated) | -5.4% (inactive)
14 | CC(NC(=O)CC12CC3CC(CC(C3)C1)C2)C(=O)O (configuration not stated) | 3% (inactive)
15 | Cc1ccc(-c2csc3ncnc(-n4nc(C)cc4N)c23)cc1 | 0.5% (inactive)
16 | O=c1c2ccccc2nc(SCc2ccccc2)n1Cc1ccco1 | 8.4% (inactive)
17 | O=C1c2ccccc2CCC1C(O)c1ccccn1 (configuration not stated) | -15% (inactive)
18 | COc1ccc(C2CC(c3c(O)cc(C)oc3=O)=NCCS2)c(OC)c1 (configuration not stated) | 71.1% (active)
19 | CC(C)(C)n1nc2c(c1NC(=O)c1ccc(Br)cc1)CS(=O)C2 (configuration not stated) | 0.9% (inactive)
20 | O=C(O)C1CCN(C(=O)c2ccccc2C(=O)N2CCC(C(=O)O)CC2)CC1 | -9.9% (inactive)
21 | Cn1cc(/C=N/n2cnc3sc4c(c3c2=O)CCCC4)c2ccccc21 | 21.2% (inactive)
22 | CCOC(=O)c1ccccc1NC(=O)COC | -3.8% (inactive)
23 | N#CC(C(=O)NCc1ccccc1)c1nc2ccccc2nc1N1CCCC1 (configuration not stated) | -2% (inactive)
24 | NC1=NC2(CCCCC2)n2c(nc3ccccc32)N1 | 11.9% (inactive)
25 | CCCCn1c(NC(=O)c2ccccc2Cl)c(C#N)c2nc3ccccc3nc21 | 61.7% (active)
26 | CC(C)c1cc(C(=O)Nc2sc3c(c2C#N)CCC3)no1 | 17.6% (inactive)

Row | Structure (SMILES) | cytotoxicity
27 | O=C(CCSc1ccccc1)N1CCOCC1 | 2.9% (inactive)
28 | CCCOc1ccccc1C1CC(=O)Nc2cc3c(cc21)OCCO3 (configuration not stated) | 63% (active)
29 | CC(c1ccccc1)N1CNc2c(c(=O)n(C)c(=O)n2C)C1 (configuration not stated) | -8.9% (inactive)
30 | CCCC(=O)Nc1cccc2c1CCCC2 | 2.9% (inactive)
31 | O=C(O)c1c(-c2ccccc2)c2oc3ccccc3c2[nH]c1=O | 89.7% (active)
32 | CC1=CCC(C(C)(C)NC(=O)c2ccccc2)C/C1=N\O (configuration not stated) | -14.7% (inactive)
33 | CCC(=O)Nc1cc(NC(=O)CSc2ncc(-c3ccc(F)cc3)n2Cc2ccco2)ccc1C | 3.8% (inactive)
34 | Cc1cccc(N2CCN(C(=O)c3ccncc3)CC2C)c1 (configuration not stated) | -2.2% (inactive)
35 | Cc1cccc(OCc2nnc(SCC(=O)Nc3cc(C)on3)n2C)c1 | -0.4% (inactive)
36 | Cc1cc(C(=O)CN2C(=O)c3ccccc3C2=O)c(C)n1C1CC1 | 6.6% (inactive)
37 | O=C(CSc1nnc(COc2ccc(Cl)cc2)o1)OC1CCCCC1 | -7.9% (inactive)
38 | CCOC(=O)Cc1nnc2c(Nc3ccccc3F)nc3nonc3n12 | 61.6% (active)
39 | Cc1[nH]nc2c1C(C1CC=CCC1)C(C#N)=C(N)O2 (configuration not stated) | 0.7% (inactive)
40 | Cn1c(C(=O)Nc2ccc3c(c2)OCO3)cc2c(=O)n(C)c3ccccc3c21 | 18% (inactive)
41 | CS(=O)(=O)N1CCc2cc(-c3csc(NC(=O)Cc4cccs4)n3)ccc21 | -7.8% (inactive)
42 | Clc1ccc(C2=Nn3c(nnc3-c3n[nH]c4c3CCC4)SC2)cc1Cl | 76.8% (active)
43 | CCOC(=O)C1CCN(C(=O)c2ccc(SC)cc2OC)CC1 | -4.9% (inactive)
44 | CCN(CC)c1ccc(NC(=O)c2c(OC)cccc2OC)c(C)c1 | 0.4% (inactive)
45 | COCCSc1ccccc1C(=O)Nc1nncs1 | -5.4% (inactive)
46 | CCOC(=O)c1oc2ccc(S(=O)(=O)n3nc(-c4ccc(OC)cc4)cc3N)cc2c1C | 54.2% (active)
47 | CCS(=O)(=O)n1nc(-c2ccccc2)cc1N | 1% (inactive)
48 | Cc1ccc(S(=O)(=O)N(C)CC(=O)N2CCN(c3ccccn3)CC2)cc1 | 6.4% (inactive)
49 | O=C(COc1cnc2ccccc2n1)NCCC1=CCCCC1 | -1.1% (inactive)
50 | CCn1c(-c2c[nH]c3ccccc23)n[nH]c1=S | 6.5% (inactive)
51 | CCc1ccc(C2CC(=O)N3CN(c4ccccc4)CSC3=C2C#N)cc1 (configuration not stated) | -1.3% (inactive)
52 | O=S(=O)(c1cccc(-c2nnc(SCc3ccc(Cl)cc3)o2)c1)N1CCCCC1 | -2.9% (inactive)

Row | Structure (SMILES) | cytotoxicity
53 | CSCSC1=C(C#N)C(c2ccc(Cl)cc2)C(C(C)=O)=C(C)N1 (configuration not stated) | -18.3% (inactive)
54 | Cc1ccc(SC/C(O)=C(\C#N)c2nc3ccccc3n2C)cc1 | 16.2% (inactive)
55 | COc1cc(C2c3c(n[nH]c3C)C(=O)N2c2ccc(C)cc2)ccc1O (configuration not stated) | 53.1% (active)
56 | COc1cc(Cn2c(-c3nonc3N)nc3ccccc32)ccc1C | 30.4% (inactive)
57 | CCOC(=O)c1c(C)noc1CP(=O)(c1ccccc1)c1ccccc1 | 4.8% (inactive)
58 | COc1cccc(C(=O)Nc2nnc(-c3ccc(F)cc3)o2)c1 | 31% (inactive)
59 | O=C(Cc1ccc(S(=O)(=O)N2CCOCC2)s1)Nc1ccc2c(c1)CCC2 | 3.3% (inactive)
60 | CN1CCN(C(CNS(=O)(=O)c2ccc(Cl)cc2)c2cccnc2)CC1 (configuration not stated) | 2.1% (inactive)
61 | Cc1cc(SCNC(=O)c2ccccc2)ncn1 | -13% (inactive)
62 | CCn1ncc(C2=NOC(C(=O)Nc3c(C)nn(Cc4ccc(F)cc4)c3C)C2)c1C (configuration not stated) | 25.1% (inactive)
63 | C=CS(=O)(=O)c1ccc(Oc2ccc(S(=O)(=O)C=C)cc2)cc1 | 93.9% (active)
64 | c1ccc2oc(SCc3nc4ccccc4s3)nc2c1 | 8.6% (inactive)
65 | COc1ccc(-c2cc3ccccc3n2CC(O)CN2CCOCC2)cc1 (configuration not stated) | -1.1% (inactive)
66 | Cc1ccccc1-c1nn2c(-c3ccccc3)nnc2s1 | -0.8% (inactive)
67 | O=C(COc1ccccc1)N1CCN(c2ncnc3c2cnn3-c2ccccc2)CC1 | -0.4% (inactive)
68 | COc1cccc(C2C(C#N)=C(N)OC3=C2C(=O)CCC3)c1OC(=O)c1ccco1 (configuration not stated) | -11.1% (inactive)
69 | Cc1cccc(CS(=O)(=O)Cc2ccc(C(=O)NCc3cccnc3)o2)c1 | -7.1% (inactive)
70 | COc1ccc(CNC(=O)C(C#N)c2nc3ccccc3nc2N2CCN(C)CC2)cc1 (configuration not stated) | 72% (active)
71 | O=C(CCN1Cc2ccccc2C1)c1ccc2c(c1)OCCO2 | -7.3% (inactive)
72 | Cc1ccc(Oc2ccc(S(=O)(=O)N3CCOCC3)cc2C(N)=O)c(-n2nc3ccccc3n2)c1 | 53.1% (active)
73 | COc1ccc(C2=Nn3c(nnc3-c3ccccc3)SC2)cc1OC | 3.6% (inactive)
74 | Cc1ccc(Nc2nc(N3CCOCC3)nc(N3CCOCC3)n2)cc1 | 8.7% (inactive)
75 | CC(C)(C)NS(=O)(=O)c1ccc2nc(NC(=O)Cc3cccs3)sc2c1 | 68.7% (active)
76 | COc1ccc(CN/C=C2\CCCCC2=O)cc1 | 5.7% (inactive)
77 | Fc1ccc(C2=Nn3c(nnc3-c3n[nH]c4c3CCC4)SC2)cc1 | 0.5% (inactive)
78 | N#C/C(C(=O)c1ccccc1)=C1/CCCN1 | 10.8% (inactive)

Row | Structure (SMILES) | cytotoxicity
79 | O=C(CCn1c(=O)oc2ccccc21)N1CCN(c2ccccc2F)CC1 | 1.4% (inactive)
80 | CC(=O)Nc1ccc(NC(=O)c2cccc(C(=O)OC(C)C)n2)cc1 | -2.2% (inactive)
81 | Cc1ccc(-n2ncc(C(=O)N3CCc4ccccc4C3)c2NC(=O)c2ccco2)cc1C | 71.2% (active)
82 | CCOC(=O)c1csc(Nc2nc3ccc(F)cc3s2)n1 | 40.1% (inactive)
83 | Cc1ccccc1Cn1cc(NC(=O)c2cc3nc(-c4ccco4)cc(C(F)(F)F)n3n2)cn1 | 29.2% (inactive)
84 | Cc1ccc(Cl)c(Nc2ccccc2C(=O)O)c1Cl | 66.2% (active)
85 | COc1ccc(-c2c(C#N)c(SCc3c(C)noc3C)nc3c2C(=O)CC(C)(C)C3)cc1 | -11% (inactive)
86 | CC(C)c1nnc(NC(=O)Cc2cccs2)s1 | 1.9% (inactive)
87 | O=C(c1ccccc1)N1CCCCC(Sc2nnnn2-c2ccccc2)C1=O (configuration not stated) | -6.2% (inactive)
88 | Cc1cc(C)c2nc(-c3ccccn3)cc(C(=O)Nc3cc(C)on3)c2c1 | 6.6% (inactive)
89 | Cc1cc(C(=O)CSc2nnc(Nc3ccccc3)s2)c(C)n1CC1CCCO1 (configuration not stated) | 2.6% (inactive)
90 | O=C(NC1CCCCC1)N1CCC(n2c(=O)[nH]c3ccccc32)CC1 | -3.9% (inactive)
91 | CCc1ccccc1NC(=O)CN1CCC(NC(=O)COC)CC1 | -16% (inactive)
92 | O=C(c1cc(-c2ccc3c(c2)OCO3)on1)N1CCN(c2ccccc2)CC1 | 20.6% (inactive)
93 | Cc1ccc2nc(N3CCC(C(=O)O)CC3)nc(-c3ccccc3)c2c1 | -3.3% (inactive)
94 | CC1=C(C(=O)OCc2ccccc2)C(c2ccco2)C2=C(CC(C)(C)CC2=O)N1 (configuration not stated) | 22.7% (inactive)
95 | Cc1cccnc1Nc1nc(-c2ccc(O)cc2O)cs1 | 67.2% (active)
96 | O=C1CC(N2CCOCC2)C(=O)N1c1ccc2c(c1)OCO2 (configuration not stated) | -4.6% (inactive)
97 | Cc1ccnc(SCC(=O)Nc2oc(-c3ccccc3)c(-c3ccccc3)c2C#N)n1 | 24.1% (inactive)
98 | CC(C)(C)c1ccccc1OCCCCCNCCO | 9.8% (inactive)
99 | COc1ccc(-n2c(Cc3cccn3C)nnc2SCC(=O)NC2CCCCC2)cc1 | -11.2% (inactive)
100 | COC(=O)c1ccccc1NC(=O)c1ccc(COc2ccccc2)o1 | -7.8% (inactive)
101 | CCOC(=O)c1ccc(-n2[nH]c(-c3ccccc3)cc2=O)cc1 | 66.3% (active)
102 | CCc1nc(SCC(=O)Nc2cc(C)on2)c2c(C)c(C)sc2n1 | -1.6% (inactive)
